This is part of a sample that, as a whole, favours compounds with a hit. Of some 83,000 tested, about 20% had one in any assay.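 Compound tested at a single concentration for 48 hours in 96-well plates; a percent growth value below 10 was scored as active.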 Calls of active or inactive are those of the source.

For the test, the system named is MCF7 breast. As to the kind of experiment: NCI-60 one-dose screen, 48 h (100 = growth as untreated, 0 = no growth, -100 = all killed). The settings on record: 10 µM unless noted. How it is done: Growth inhibition of the MCF7 human tumor cell line is measured as a screen for anti-cancer activity. Cells are grown in 96 well plates and exposed to the test compound for 48 hours. Compounds are tested at a single concentration, which is 10^-5 M for most compounds. The reported endpoint is percent growth (GI% or GIPRCNT), where numbers from 0 - 100% represent growth inhibition, and numbers from -100% - 0 represent cell death. For example, a value of 40 represents 60% growth inhibition. A value of 0 means no net growth occurred over the course of the experiment. A value of -40 indicates 40% of cells at the beginning of the experiment died by the end of the experiment. A value of -100 means all cells are dead at the end of the experiment.
NCI-60 Human Tumor Cell Lines Screen was performed using the standard one-dose NCI protocol, which is described in more detail at https://dtp.cancer.gov/discovery_development/nci-60/default.htm.
Compounds with GIPRCNT values below 10 were considered active. Activity score was based on GIPRCNT using the following formula: […]
Score is 0 for GIPRCNT values of 100 or above, 50 for GIPRCNT values of 0, and 100 for GIPRCNT values of -100.
For the molecule `COc1cc(NCc2ccccc2O)c2ncccc2c1`, the growth was 95.2% (inactive).
Consider `CC(C)[N+](C)(C)CC(O)COc1cccc2ccccc12` (stereo not given), for which the growth was 102% (inactive).
The figure for `O=[N+]([O-])c1cc(CCl)ccc1OCCBr` is 89.7% (inactive); for `CCc1ccc(NC(=O)N[C@@H](Cc2cc(F)cc(F)c2)C(=O)N[C@@H]2C(=O)N3C[C@H](O)C[C@H]3C(=O)N3CCOC[C@H]3C(=O)N[C@@H](C)C(=O)N3C[C@H](C)C[C@H]3C(=O)O[C@H]2C)cc1` it is 24.1% (inactive).
The figure for `CC[C@@](C)(NC(=O)[C@H](C)NC(=O)CCNC(=O)C(C)(C)NC(=O)[C@H](C)NC(=O)[C@@H]1CCCN1C(=O)[C@@](C)(CC)NC(=O)[C@H](Cc1ccccc1)NC(=O)C1CCCN1C(=O)C(C)(C)NC(=O)C1CCCN1C(=O)C(C)(C)NC(C)=O)C(=O)NCCC(=O)N[C@@H](CC(C)C)C(=O)NC(C)(C)C(=O)NCCC(=O)N[C@@H](CC(C)C)C(=O)NC(C)(C)C(=O)NC(C)(C)C(=O)N[C@@H](CC(C)C)C(=O)NCCC(=O)NCO` (stereo not given in full) is -84.9% (active).
As for `O=c1c2c3c(sc2n2cnnc2n1Cc1ccccc1)CCCC3`, the growth is 96.6% (inactive).
Turning to `CCCCCCCCCCCCCCCCCCNC(=S)N/N=C/c1ccc(OC)c(OC)c1`, the growth is 96.8% (inactive).
The figure for `NC(=S)Cc1ccccc1` is 91% (inactive); for `CCOc1ccc2sc(NS(=O)(=O)c3ccc(N)cc3)nc2c1` it is 97.4% (inactive).
The figure for `CC(C)=CC/C=C(/C)[C@H]1CC[C@]2(C)[C@@H]1CC[C@@H]1[C@@]3(C)CC/C(=N/O)C(C)(C)[C@@H]3CC[C@]12C` is 36.1% [100 µM] (inactive); for `O=C(NCCCCCCCNC(=O)OCc1ccc2c(Cl)cc(Cl)c(O)c2n1)OCc1ccc2c(Cl)cc(Cl)c(O)c2n1` it is -30.2% (active).
As to `O=C(Nc1ccc(CN2CCOCC2)c(C(F)(F)F)c1)c1nc2ccc3[nH]ncc3c2c2c1CCCC2`, the growth was 83.1% (inactive).
In the case of `COC(=O)c1c(C)[nH]c(/C=C2\N=C(c3ccc[nH]3)C=C2OC)c1C`, the growth was 1.82% (active).
For the molecule `CCOC(=O)C(c1ccccc1)N1C(=O)c2ccccc2C1=O` (stereo not given), the growth was 91.4% (inactive).
In the case of `CC(C)=CC/C=C(/C)[C@H]1CC[C@]2(C)[C@@H]1CC[C@@H]1[C@@]3(C)CCCNC(C)(C)[C@@H]3CC[C@]12C`, the growth was -54.6% [100 µM] (active).
Regarding `COc1ccc2nc3cc(Cl)ccc3c(Nc3ccc(O)c(CN4CCCC4)c3)c2c1`, the growth is 43.4% (inactive).
The figure for `CC(C)(C)c1cc(C(=O)Nc2ccccc2C(=O)NCCN)cc(C(C)(C)C)c1` is -63.1% (active); for `COCCCNc1nc(NC(=O)c2cc(Br)cc(C(F)(F)F)c2)cc(-c2cccnc2)n1` it is 83.8% (inactive).
The figure for `CN(C)c1ccc(N=Nc2ccc3ccccc3c2)cc1` is 43.9% (inactive); for `CCOC(=O)C(=Cc1ccccc1[N+](=O)[O-])C(=O)OCC` it is 10.4% (inactive).
The figure for `ClC1=C(Cl)C(Cl)=C(Cl)C1=Cc1ccccc1` is -29.3% (active).
`Cc1ccc(Cn2c(O)c(N=NC(=O)c3ccc(S(N)(=O)=O)cc3)c3ccccc32)cc1`: the growth is 95% (inactive).
To `C[n+]1c2ccccc2nc2c(N)cc(N)cc21` belongs 82.7% (inactive); to `N#C/C(C(=O)c1ccccc1)=C1/C(=O)Nc2ccc(Br)cc21`, 95.9% (inactive).
For the molecule `CC1=C/C(=C(\c2cc(C)c(O)c(C(=O)O)c2)c2c(Cl)cccc2Cl)C=C(C(=O)O)C1=O`, the growth was 92.7% (inactive).
Turning to `O=C(N[C@@H]1CCCc2ccccc21)[C@H](CCC(=O)N1CCN(C2CCCCC2)CC1)N1C(=O)[C@@H](N2C(=O)OC[C@@H]2c2ccccc2)[C@H]1/C=C/c1ccccc1`, the growth was 16.5% (inactive).
Take `CCCCN(CC)CC(CC)Nc1cc(OC)cc2cccnc12` (stereo not given): the growth is 98.5% (inactive).
Take `C=C(CC(=O)OC)C(C)=O`: the growth is 111% (inactive).
To `Cc1nn(-c2ccccc2)c(N2CCOCC2)c1-c1nc2ccc([N+](=O)[O-])cc2[nH]1` belongs 96.6% (inactive); to `CC/C=C(\C)C(CCC)(CN=O)C(=O)OCC` (stereo not given), 102% (inactive).
The figure for `N#Cc1ccc(-c2ccc(COc3ccc(CC4SC(=O)NC4=O)cc3)cc2)cc1` (stereo not given) is 38.1% (inactive); for `O=C(NCc1ccccc1)C(Cl)Cl` it is 90.1% (inactive).
The figure for `CCCCCCCCCCCCNC(=S)N/N=C/c1ccccc1O` is 51% (inactive).
Turning to `C[C@H]1[C@H](C)CC[C@]2(COC(=O)CCC(=O)O)CC[C@]3(C)C(=CC[C@@H]4[C@@]5(C)CCCNC(C)(C)[C@@H]5CC[C@]43C)[C@H]12`, the growth is 54.9% [100 µM] (inactive).
With `COc1ccc(-c2c(C)nn3c(NCCN4CCOCC4)cc(C)nc23)cc1OC`, the growth was 95.3% (inactive).
To `COc1ncc(-c2ccc3nccc(C#CCCCCC(=O)O)c3c2)cc1NS(=O)(=O)c1ccc(F)cc1F` belongs 6.95% (active).
Turning to `CCOC(=O)n1cc(C2=C(c3ccc(OC)c(OC)c3)COC2=O)c2ccccc21`, the growth was 14.9% (inactive).
Turning to `COc1cc2c(c(Br)c1N)-c1cc(Br)c(N)cc1C2=O`, the growth is 3.68% (active).
As to `CCOC(CNC(=O)c1cccc([N+](=O)[O-])c1)OCC`, the growth was 87.2% (inactive).
For `COc1cc(OC)cc(C(=O)Nc2cc(-c3cccnc3)nc(NCCCN3CCOCC3)n2)c1`, the growth was 88% (inactive).

Values taken from PubChem BioAssay (NCI).
